According to PubChem BioAssay AID504809 (National Center for Advancing Translational Sciences (NCATS), 2011):
Records with an inconclusive call do not appear. Calls of active or inactive are those of the source. Calls come from the whole dose curve; as a rule, active = well fitted curve in the direction sought with a large enough effect; inconclusive = small, poorly fitted or top-dose-only effect, or another doubt; inactive = no such curve, though single readings can be large or run the other way.

Assay: Followup screen for small molecules that induce DNA re-replication in MCF 10A normal breast cells
Details: MCF 10A DNA re-replication, Hoechst nuclear intensity, 48 h; series mostly up to 46.1 µM
Text: NIH Molecular Libraries Probe Production Network [MLPCN] NIH Chemical Genomics Center [NCGC] MLPCN Grant: Fast Track K99 CA136555 Assay Provider: Melvin DePamphilis, NICHD, NIH Assay Overview Eukaryotic cells normally restrict genome duplication to once per cell division. When this process is aberrant, DNA re-replication occurs when cells reinitiate DNA replication before the first round of replication is complete. DNA re-replication induces the DNA damage response, arrests cell proliferation, and triggers apoptosis. The cell cycle components cyclin A, Cdt-1, Cdc6 and geminin are critical regulators of this process and their misregulation results in DNA re-replication in normal and cancer cells. To identify compounds that induce re-replication in normal cells, an image-based assay was used to measure DNA content of nuclei, as detected by the fluorescent DNA binding dye, Hoechst. Cell nuclei were imaged by a fluorescence scanning plate imager and compounds that induce DNA re-replication were identified by the increase of nuclei with elevated fluorescence intensity.
Assay Protocol Summary For screening, 250 cells in 5 uL/well were dispensed into black clear 1536-well plates (Aurora) using a solenoid-based dispenser. Following transfer of 23 nL compound or DMSO vehicle by a pin tool, the plates were incubated 48 hr at 37 C and 5% CO2. After addition of 1 uL/well Hoescht stain, the plates were incubated 40 min at 37 C, 5% CO2 and total intensity of fluorescent objects (nuclei) were enumerated by an Acumen Explorer Ex3 (TTP LabTech) fluorescence scanning plate imager (405 nm excitation, 500-530 nm emission). Keywords: NIH Roadmap, MLPCN, MLI, MLSMR, qHTS, NCGC, DNA replication, cancer

Question: Which Potency does the source give for `CS(C)=O.[Cl-].[Cl-].[Cu+2]` here?
Answer: inactive

Question: For `CC(=O)[O-].CS(C)=O.[Cu+]`, which Potency is on record?
Answer: inactive

Question: Which Potency does the source give for `CCN(CC)C(=S)SSC(=S)N(CC)CC` here?
Answer: 21300 nM (active)

Question: With `CC(=O)[O-].CCN(CC)C(=S)SSC(=S)N(CC)CC.[Cu+]` as the compound, how does the Potency read?
Answer: 190 nM (active)

Question: Which Potency does the source give for `CCN(CC)C(=S)SSC(=S)N(CC)CC.[Cl-].[Cl-].[Cu+2]` here?
Answer: 95 nM (active)
